Source: PubChem BioAssay
RAD52 anneal inh = blocks human RAD52 DNA annealing | recombinant RAD52 DNA annealing, FRET fluorescence | 360,000 tested, 0.46% active | P43351 | inhibition, % at 18.7 µM | AID 651710;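 active = every replicate showing at least 50% inhibition; inconclusive = mean inhibition at least 50% but not in every replicate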
ERAP1 inh = inhibitors of human ERAP1 aminopeptidase | Q9NZ08 | recombinant ERAP1, Leu-AMC fluorescence, 60 min | inhibition, % at 10.7 µM | 340,000 tested, 0.15% active;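 active = mean replicate inhibition of at least 30%, or all replicates individually reaching that 30% level; inactive = mean below 30% and not every replicate reaching it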;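 also: 0% = neutral control wells and 100% = L-leucinethiol positive control wells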
RAD54 branch = inhibitors of human RAD54 branch migration; Q92698; RAD54 Holliday junction branch migration, FAM/BHQ fluorescence; inhibition, % at 10.4 µM; 360,000 tested, 0.14% active;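 active = mean normalized replicate activity at least 40 and at least half of replicates scoring 40 or more; inconclusive = only one of the two criteria met; inactive = mean below 40 and under half of replicates reaching 40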;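 also: 0% = median of neutral control wells and 100% = median of positive control wells; inhibitors cause a drop in the FAM fluorescence signal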
PGC1a acetyl inh = lowers PGC1a acetylation signal in U2OS cells; AlphaScreen anti-acetyl-lysine; with virally co-expressed GCN5 acetyltransferase; inhibition, % at 15.6 µM; 350,000 tested, 0.17% active;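 active = every replicate shows inhibition of at least 40%; inconclusive = mean inhibition at least 40% but some replicate below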;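 also: 0% = neutral control wells and 100% = positive control wells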
GSIS activator = GLuc luminescence reporter in INS-1E cells, primary screen for activators of glucose-dependent secretion of insulin; INS-1E GLuc reporter insulin secretion, 2-3 h; 370,000 tested, 0.61% active; activation, % at 16.6 µM;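 active = lowest replicate activation of at least 40%, so every replicate reaches that level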;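 also: 0% = median of neutral control wells and 100% = median of IBMX positive control wells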
MLL AF4-AF9 inh = blocks AF4 peptide binding to human AF9; P42568; AlphaScreen, biotin-AF4 peptide binding to FLAG-AF9; inhibition, % at 10 µM; 350,000 tested, 0.47% active; AID 651704;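 active = every replicate reaching a set inhibition limit, whatever the replicate mean, cut at about 25% in these data; inconclusive = mean inhibition reaches that limit but some replicates miss it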;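 also: 0% = plate neutral control median and 100% = total signal loss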
Target sequence (P42568 whole entry, looked up): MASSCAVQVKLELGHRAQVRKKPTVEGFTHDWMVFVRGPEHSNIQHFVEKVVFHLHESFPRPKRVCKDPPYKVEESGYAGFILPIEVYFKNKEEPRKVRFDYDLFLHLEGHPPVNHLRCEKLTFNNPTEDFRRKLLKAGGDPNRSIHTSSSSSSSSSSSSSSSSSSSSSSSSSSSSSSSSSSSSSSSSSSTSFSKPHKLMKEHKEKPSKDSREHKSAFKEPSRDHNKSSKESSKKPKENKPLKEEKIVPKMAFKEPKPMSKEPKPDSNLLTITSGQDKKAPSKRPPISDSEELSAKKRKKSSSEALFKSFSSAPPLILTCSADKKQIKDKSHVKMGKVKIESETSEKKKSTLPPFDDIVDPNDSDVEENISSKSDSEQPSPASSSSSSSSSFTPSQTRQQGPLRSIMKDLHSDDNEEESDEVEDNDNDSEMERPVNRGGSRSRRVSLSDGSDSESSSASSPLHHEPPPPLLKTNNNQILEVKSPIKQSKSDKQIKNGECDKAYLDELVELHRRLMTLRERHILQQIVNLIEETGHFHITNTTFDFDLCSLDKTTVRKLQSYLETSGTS
* = called active by the depositor; ! = a repeat was not active. Sampled rows, rich in hits. Any-hit rate of the full collection: about 1.4%.

How did CCCOc1ccc2ccccc2c1/C=C1\SC(=O)NC1=O do in these assays?
RAD52 anneal inh: -12; ERAP1 inh: -2; RAD54 branch: -5; PGC1a acetyl inh: 76*; GSIS activator: -58; MLL AF4-AF9 inh: 3

What do the screens show for `COc1ccc2c3c(n(C)c2c1)[C@H](CO)NCC31CCN(Cc2ccc(-c3ccccn3)cc2)CC1`?
RAD52 anneal inh: 82*; ERAP1 inh: 13; PGC1a acetyl inh: -7; GSIS activator: 19; MLL AF4-AF9 inh: 30*

Results for COc1ccc(CCn2nnc(-c3ccc(NC(C)=O)c(Cl)c3)n2)cc1 ?
RAD54 branch: -4; GSIS activator: 81*

What do the screens show for `COc1cc2cnc(-c3cccnc3)cc2cc1OC`?
RAD52 anneal inh: 6; ERAP1 inh: 1; RAD54 branch: 21; PGC1a acetyl inh: 4; GSIS activator: 62*; MLL AF4-AF9 inh: 0

Results for COc1ccc(NC(=O)Nc2ccc3c(c2)C(=O)N([C@@H](C)CO)C[C@@H](C)[C@H](CN(C)Cc2ccccc2)OCCCC[C@@H](C)O3)cc1 ?
RAD52 anneal inh: 40; ERAP1 inh: 0; RAD54 branch: 2; PGC1a acetyl inh: 1; GSIS activator: -21; MLL AF4-AF9 inh: 4

How did COC(=O)C1=C(C)N(Cc2cccc(C(F)(F)F)c2)C(=NCc2ccc(OC)cc2)NC1c1ccc(F)cc1 (stereo not drawn) do in these assays?
RAD52 anneal inh: -24; ERAP1 inh: 4; GSIS activator: 285*

What do the screens show for `CCOCCCn1c(SCc2ccccc2)nnc1-c1ccncc1`?
RAD52 anneal inh: -6; ERAP1 inh: 0; RAD54 branch: 5; GSIS activator: 78*; MLL AF4-AF9 inh: 2

How did COc1ccccc1OCCn1cc(/C=C(\C#N)C(=O)NCc2ccco2)c2ccccc21 do in these assays?
RAD54 branch: -6; PGC1a acetyl inh: -14; GSIS activator: -7

How did COc1ccccc1Oc1ccc(S(=O)(=O)N2CCCCC2C)cc1 (stereo not drawn) do in these assays?
RAD52 anneal inh: -14; ERAP1 inh: -2; RAD54 branch: 14; GSIS activator: -1; MLL AF4-AF9 inh: 1

Results for Cc1nc2ccccc2c(=O)n1CCCN1CCOCC1 ?
RAD52 anneal inh: -6; ERAP1 inh: 1; GSIS activator: 40*; MLL AF4-AF9 inh: 0

What do the screens show for `CCNc1nc(NOC)nc(OCC#N)n1`?
RAD52 anneal inh: -10; ERAP1 inh: -1; GSIS activator: 47*; MLL AF4-AF9 inh: -3

Results for COc1ccccc1NC(=O)Nc1ccc2c(c1)C(=O)N(C)C[C@@H](OC)[C@H](C)CN(C)[C@@H](C)CO2 ?
RAD52 anneal inh: -14; RAD54 branch: -17; PGC1a acetyl inh: 0; GSIS activator: 1; MLL AF4-AF9 inh: 1

How did COc1ccccc1N1CCN(/N=C\c2sccc2C)CC1 do in these assays?
RAD52 anneal inh: -11; ERAP1 inh: -2; PGC1a acetyl inh: -2; GSIS activator: -10; MLL AF4-AF9 inh: 30*

What do the screens show for `CN(C)C(=O)c1ccc(-c2ccc([C@@H]3[C@H]4CN(C(=O)C5CC5)CC(=O)N4[C@H]3CO)cc2)cc1`?
RAD52 anneal inh: 13; PGC1a acetyl inh: 9; GSIS activator: 15; MLL AF4-AF9 inh: -3

Results for CN(CC(=O)Nc1ccccc1C(F)(F)F)C(=O)CSc1nnc(-c2ccncc2)n1C ?
RAD52 anneal inh: -59; ERAP1 inh: 35*; RAD54 branch: -5; PGC1a acetyl inh: -1; GSIS activator: 14; MLL AF4-AF9 inh: 1

How did COc1ccc(NC(=O)Nc2ccc3c(c2)C(=O)N([C@H](C)CO)C[C@@H](C)[C@H](CN(C)Cc2ccccc2)OCCCC[C@H](C)O3)cc1 do in these assays?
RAD52 anneal inh: 59*; ERAP1 inh: -3; RAD54 branch: 7; PGC1a acetyl inh: -6; GSIS activator: 5; MLL AF4-AF9 inh: 8

What do the screens show for `O=C1O[C@@H](c2ccccc2)[C@@H](c2ccccc2)N2[C@@H](c3ccc(O)cc3)[C@]3(C(=O)Nc4ccccc43)[C@@H](C(=O)N3CCCCCCC3)[C@H]12`?
RAD52 anneal inh: 58*; ERAP1 inh: 0; RAD54 branch: -3; MLL AF4-AF9 inh: 0

How did COc1ccc(CCNC(=O)C(=O)c2c[nH]c3ccccc23)cc1OC do in these assays?
RAD52 anneal inh: -3; ERAP1 inh: -3; RAD54 branch: 1; GSIS activator: 12; MLL AF4-AF9 inh: 8

Results for C[C@H]1CCCCO[C@H](CN(C)C(=O)Nc2ccccc2)[C@@H](C)CN([C@@H](C)CO)C(=O)c2cc(NC(=O)Nc3ccc(F)cc3)ccc2O1 ?
RAD52 anneal inh: 3; ERAP1 inh: -3; RAD54 branch: -11; PGC1a acetyl inh: 8; GSIS activator: -17; MLL AF4-AF9 inh: 2

What do the screens show for `COc1cc2ccc(C(C)=NNC(N)=S)cc2cc1OC`?
RAD52 anneal inh: -13; ERAP1 inh: 2; RAD54 branch: 17; GSIS activator: 67*; MLL AF4-AF9 inh: 5

How did CCOC(=O)C1=Nc2ccccc2C1=[N+]=[N-] do in these assays?
PGC1a acetyl inh: 45*

Results for C[C@H](CO)N1C[C@H](C)[C@@H](CN(C)S(=O)(=O)c2ccccc2)OCCCC[C@H](C)Oc2ccc(NC(=O)Nc3ccc(F)cc3)cc2C1=O ?
RAD52 anneal inh: 30; ERAP1 inh: 1; RAD54 branch: 1; PGC1a acetyl inh: -8; GSIS activator: -5; MLL AF4-AF9 inh: 3

What do the screens show for `COc1ccnc(N2CCN(c3ccc(Cl)cc3)CC2)c1C#N`?
RAD52 anneal inh: -15; ERAP1 inh: -2; RAD54 branch: -6; PGC1a acetyl inh: -2; GSIS activator: -25; MLL AF4-AF9 inh: -1

What do the screens show for `O=C(Cn1ncc(Cl)c(Cl)c1=O)N1CCN(S(=O)(=O)c2ccc3ccccc3c2)CC1`?
RAD54 branch: -2; PGC1a acetyl inh: 77*; GSIS activator: -1

How did CNC(=O)C[C@H]1CC[C@H]2[C@@H](COC[C@H](O)CN2C(=O)Nc2ccc3c(c2)OCO3)O1 do in these assays?
RAD54 branch: 2; PGC1a acetyl inh: 1; GSIS activator: 9

What do the screens show for `C[N+]1(CC(=O)OC2CCCCCCCCCCC2)CCCC1`?
RAD52 anneal inh: 17; ERAP1 inh: 3; PGC1a acetyl inh: 4; GSIS activator: -12; MLL AF4-AF9 inh: 1
